Rows were chosen to be rich in hits. Some 4.9% of all compounds tested hit in one or more screens of this group.
Calb FLC = C. albicans growth modulation with fluconazole; C. albicans CaCi-2 (fluconazole-resistant clinical isolate) + fluconazole, Alamar Blue growth, 48 h; growth inhibition, % (test concentration not listed); 0.57% of 300,000 active; AID 1979;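 active means growth inhibition above about 58% in most replicates, limit read from the data, passing the limit was not always enough; inconclusive means exactly half the replicates above a set limit; inactive means most replicates below a set limit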;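 further: all wells also contain fluconazole at 8 µg/ml as a sub-toxic cotreatment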
PP1 counter = PP1-alpha (human) inhibition in PP5 counter-screen; AID 2235; inhibition, % at 6.7 µM; 0.9% of 320,000 active; purified PP1alpha, OMFP fluorescence;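 active means inhibition above the mean inhibition of all tested compounds plus 3 SD, computed separately for each screening campaign, cut at about 15% in these data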
Target sequence (P62136 whole entry, looked up): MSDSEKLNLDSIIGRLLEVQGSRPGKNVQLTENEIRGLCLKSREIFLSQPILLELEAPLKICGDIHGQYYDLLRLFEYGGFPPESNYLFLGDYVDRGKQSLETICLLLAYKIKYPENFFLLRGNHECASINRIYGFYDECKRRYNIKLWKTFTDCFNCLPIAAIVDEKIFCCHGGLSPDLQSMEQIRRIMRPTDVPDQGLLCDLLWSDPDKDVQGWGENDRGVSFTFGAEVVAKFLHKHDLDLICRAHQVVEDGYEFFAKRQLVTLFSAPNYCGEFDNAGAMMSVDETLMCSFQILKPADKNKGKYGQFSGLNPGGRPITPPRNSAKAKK
PP5 inh = blocks human protein phosphatase 5 activity. P53041. purified PP5c, OMFP substrate fluorescence. inhibition, % at 6.7 µM. 0.18% of 320,000 active;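 active means inhibition above the campaign's mean inhibition across all tested compounds plus 3 SD, cut at about 9.5% in these data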
CSC inhib = blocks cancer stem cells | cancer stem cell-like cells viability, luminescence | inhibition, % at 7.5 µM | 1.1% of 300,000 active | AID 2717; in the data active means inhibition above about 75%; inconclusive means no clear call, values can overlap the other calls; tested in HMLE shEcad cells
Mdm2 MdmX PPI = inhibitors of human Mdm2/MdmX interaction; inhibition, % at 8 µM; 3% of 330,000 active; O15151+Q00987; SaOS-2 split-luciferase Mdm2/MdmX complementation, luminescence;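 active means inhibition of at least 50% at 8 µM in the primary screen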
Beta apoptosis = beta cell apoptosis inhibition; INS-1E cytokine-induced death, ATP luminescence, 48 h; percent of positive-control rescue, neutral wells zero; protection from apoptosis, % (concentration not given with the values); 0.8% of 300,000 active;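 active means Every replicate reaches about 75%, or at least half do and their mean reaches it too, limit read from the data; inconclusive means At least half of replicates reach the limit but their mean does not; inactive means Under half of replicates reach the limit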;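 further: higher means more ATP so stronger rescue from cytokine killing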
Mdm2 MdmX conf = human Mdm2/MdmX binding inhibition, confirmed; shares compounds with Mdm2 MdmX PPI; luminescent assay; inhibition, % at 8 µM; 55% of 10,000 active; AID 489028; in the data active means inhibition above about 40%
FLuc counter = counter-screen for Mdm2/MdmX inhibitors: full-length luciferase | AID 504607 | SaOS-2 full-length luciferase counterscreen, luminescence | 77% of 6,200 active | shares compounds with Mdm2 MdmX PPI | inhibition, % at 8 µM;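 active means mean inhibition at 8 µM reaching about 37%, which flags the compound as non-specific, limit read from the data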;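 further: p53-null SaOS-2 cells with luciferase driven by a doxycycline-inducible promoter; compound on cells about two nights before reading with doxycycline added after day one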
Each line names hits and unclear results; the compound was inactive in the other large screens (follow-up assays come after a bar, where shown).

Cc1cc(C)nc(/N=C(\N)Nc2ccc(OCCC(C)C)cc2)n1	Mdm2 MdmX PPI 66 | Mdm2 MdmX conf 49 | FLuc counter 53
CC(C)C[C@@H]1NC(=O)[C@H](Cc2ccccc2)N(C)C(=O)[C@H](C)NC(=O)c2ccccc2NC(=O)[C@H](Cc2ccc(O)cc2)N(C)C1=O	Mdm2 MdmX PPI 74.9 (no result: Beta apoptosis) | Mdm2 MdmX conf 57.1 | FLuc counter 71.1
CN(C)S(=O)(=O)c1cccc(NC(=O)COC(=O)c2cc3ccccc3oc2=O)c1	none
CC(C)C[C@H]1CN=C(Nc2ccccc2)N1CCc1cccc(F)c1	Mdm2 MdmX PPI 58 (no result: Calb FLC, PP1 counter, PP5 inh) | Mdm2 MdmX conf inactive
O=C1C(Cl)=C(NC(=O)c2ccccc2)C(=O)C(Cl)=C1NC(=O)c1ccccc1	Mdm2 MdmX PPI 87 (no result: CSC inhib, Beta apoptosis) | Mdm2 MdmX conf 42 | FLuc counter inactive
CC(C)CC(=O)/C=C/n1c(=S)oc2ccccc21	none (no result: Mdm2 MdmX PPI)
Cc1ccc(COC(=O)CCN=C2NS(=O)(=O)c3ccccc32)cc1	none
CCOc1ccccc1N1CCN(C(=O)c2cc(S(=O)(=O)N(C)C)ccc2N2CCCC2)CC1	none (no result: Calb FLC, CSC inhib)
COc1ccc(NC(=O)CSc2ccc3c4c(cccc24)C(=O)c2ccccc2-3)cc1	Mdm2 MdmX PPI 58 | Mdm2 MdmX conf inactive
COc1cccc(C(=O)C2CCCN(Cc3cn(CC(N)=O)c4ccccc34)C2)c1 (stereo not drawn)	none
CCCCN(C)C(=O)C1CCN(Cc2cccc(OCc3ccccc3)c2)CC1	none
COc1ccc(NC(=O)Cn2c3ccccc3c3nc4n(c(=O)c32)CCS4)cc1	Mdm2 MdmX PPI 69.7 | Mdm2 MdmX conf inactive
Cc1ccccc1Cn1c(CN2CCN(c3ccc(F)cc3)CC2)nc2c1c(=O)n(C)c(=O)n2C	Mdm2 MdmX PPI 62 | Mdm2 MdmX conf inactive
O=C(Nc1nc2ccc(F)cc2s1)C1=COCCO1	none
Cc1ccc(S(=O)(=O)N(C)C)cc1NC(=O)C(C)OC(=O)C1CCCCC1 (stereo not drawn)	none (no result: Calb FLC, PP1 counter, PP5 inh)
CCN1CCN(c2cc(C)c3cc(NC(=S)N4CCN(c5ccc(F)cc5)CC4)ccc3n2)CC1	CSC inhib inconclusive, Mdm2 MdmX PPI 96 | Mdm2 MdmX conf 45 | FLuc counter 52
COc1cccc(N2CCN(C(=O)c3ccc(CS(=O)c4ccc(C)cc4)o3)CC2)c1 (stereo not drawn)	Mdm2 MdmX PPI 58 | Mdm2 MdmX conf 52 | FLuc counter 61
CCOC(=O)[C@@H]1[C@H]2COc3cc(OC)ccc3[C@H]2N2C(=O)N(c3ccc(C(F)(F)F)cc3)C(=O)[C@]12C	CSC inhib 102.0, Mdm2 MdmX PPI 91.3, Beta apoptosis 107.9 (no result: Calb FLC, PP1 counter, PP5 inh) | Mdm2 MdmX conf inactive
Cc1nc(N)sc1C(=O)N/N=C/c1ccccc1[N+](=O)[O-]	none
CCOc1ccccc1CNC(=O)c1ccc2c(c1)N(CC)CCS2	none
O=C(CCC1CCCCC1)NCCN1C2=NC[C@@H](Cc3ccccc3)N2C[C@H]1Cc1ccc(O)cc1	Mdm2 MdmX PPI 67 | Mdm2 MdmX conf 54 | FLuc counter 63
COc1ccc(-c2cc(C3CCN(c4ccc(C(C)=O)cc4[N+](=O)[O-])CC3)[nH]n2)cc1	CSC inhib 76, Mdm2 MdmX PPI 52 | Mdm2 MdmX conf 46 | FLuc counter 51
Cc1ccccc1CN1C(=O)c2ccccc2S(=O)c2ccc(C(=O)NCCCN3CCOCC3)cc21 (stereo not drawn)	none
COc1ccc(C(=O)c2ccc(Br)cc2)c2ccccc12	Mdm2 MdmX PPI 52 | Mdm2 MdmX conf 53 | FLuc counter 80
Cc1ccc(OCCNC(=O)c2cncc(Br)c2)cc1C	Mdm2 MdmX PPI 60 | Mdm2 MdmX conf 48 | FLuc counter 60
CC1CC(N(C(=O)c2ccco2)c2ccccc2)c2ccccc2N1C(=O)c1ccco1 (stereo not drawn)	none
COc1cc(SC#N)ccc1N=Cc1c(C)[nH]n(-c2ccc(C)c(C)c2)c1=O	CSC inhib 96.9, Mdm2 MdmX PPI 87.0, Beta apoptosis 78.9 | Mdm2 MdmX conf 90.7 | FLuc counter 51.9
Cc1ccc(C)c(S(=O)(=O)Nc2ccc(C(=O)N3CCCCC3)cc2)c1	none
CCCCC(=O)N/N=C/c1ccc(-c2ccc([N+](=O)[O-])cc2)o1	none
COc1cc2c(cc1OC)C(C)N(C(=O)c1cc(C)on1)CC2 (stereo not drawn)	Mdm2 MdmX PPI 61 | Mdm2 MdmX conf 68 | FLuc counter 82

Screening results as filed in PubChem.
